Source: paper PMC4336329 (PLoS ONE, 2015)
The whole screen tested about 310,000 compounds, of which about 14,000 (4.5%) showed an effect of 50% or more. Effects have a minus sign here. The sample holds strong results, similar compounds and a random draw of the others, so the mix is not that of the screen.
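Note: peak tail current of the secondary pulse compared with the same well before compound.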

What follows are compounds tested against human ether-à-go-go-related gene (hERG) potassium channel (human, UniProt Q12809) (assay: primary screen, population patch clamp on CHO cells stably expressing hERG; higher = less effect of the substance).
human ether-à-go-go-related gene (hERG) potassium channel, sequence (Q12809 whole entry, looked up): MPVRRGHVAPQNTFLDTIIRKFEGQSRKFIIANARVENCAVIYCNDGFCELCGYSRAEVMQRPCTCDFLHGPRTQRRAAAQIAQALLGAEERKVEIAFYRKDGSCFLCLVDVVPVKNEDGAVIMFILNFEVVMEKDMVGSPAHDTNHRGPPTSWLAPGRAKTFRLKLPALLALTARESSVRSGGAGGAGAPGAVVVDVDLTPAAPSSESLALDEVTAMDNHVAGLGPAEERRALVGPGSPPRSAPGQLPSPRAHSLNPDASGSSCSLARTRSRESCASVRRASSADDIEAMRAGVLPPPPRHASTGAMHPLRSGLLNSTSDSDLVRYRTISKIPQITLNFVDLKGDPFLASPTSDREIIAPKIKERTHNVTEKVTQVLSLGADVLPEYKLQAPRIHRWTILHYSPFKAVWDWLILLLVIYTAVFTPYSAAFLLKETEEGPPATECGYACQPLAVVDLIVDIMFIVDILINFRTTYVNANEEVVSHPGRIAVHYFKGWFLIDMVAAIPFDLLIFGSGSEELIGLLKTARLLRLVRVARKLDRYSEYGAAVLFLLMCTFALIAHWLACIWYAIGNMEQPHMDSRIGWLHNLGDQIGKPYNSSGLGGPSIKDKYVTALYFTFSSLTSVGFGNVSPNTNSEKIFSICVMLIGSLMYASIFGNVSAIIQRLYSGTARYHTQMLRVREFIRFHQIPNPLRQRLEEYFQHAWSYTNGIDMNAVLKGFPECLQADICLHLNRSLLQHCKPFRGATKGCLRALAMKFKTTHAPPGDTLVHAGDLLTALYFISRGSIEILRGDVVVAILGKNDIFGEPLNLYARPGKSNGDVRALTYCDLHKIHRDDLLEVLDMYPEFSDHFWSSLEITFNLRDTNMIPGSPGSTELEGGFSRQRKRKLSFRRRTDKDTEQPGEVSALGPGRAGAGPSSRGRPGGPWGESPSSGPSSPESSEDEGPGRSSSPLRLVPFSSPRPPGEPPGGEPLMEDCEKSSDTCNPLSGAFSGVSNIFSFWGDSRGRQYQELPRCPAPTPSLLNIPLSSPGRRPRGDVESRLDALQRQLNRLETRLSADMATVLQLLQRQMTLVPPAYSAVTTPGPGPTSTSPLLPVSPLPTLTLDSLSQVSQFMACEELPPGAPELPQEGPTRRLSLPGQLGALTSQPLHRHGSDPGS
In the case of COc1ccc([C@H]2CC(=O)C=C(c3ccc(F)cc3OCc3ccccc3)C2)cc1OC, the “hERG current change (%, negative = inhibition) at 10uM” value is reported as 12.1%. With COC(=O)c1[nH]c2cc(C)ccc2c1NC(=O)CN1CCN(C(=O)c2ccco2)CC1 the “hERG current change (%, negative = inhibition) at 10uM” value was -54.3%. With CCN(CC)c1cc(C)c2cc(NC(=O)c3ccccc3OC)ccc2n1 the “hERG current change (%, negative = inhibition) at 10uM” value was -18.6%. With CCC(C)(C)n1nnnc1C(c1cc2ccc(OC)cc2[nH]c1=O)N1CCCCC1 (centres unmarked) the “hERG current change (%, negative = inhibition) at 10uM” value was -26.3%. COc1cccc(C(C2C(=O)CC(C)(C)CC2=O)C2C(=O)CC(C)(C)CC2=O)c1 was tested, and the “hERG current change (%, negative = inhibition) at 10uM” value was 21.2%. With Cc1nc2cc(NC(=O)CS(=O)(=O)c3ccc(F)cc3)ccc2s1 the “hERG current change (%, negative = inhibition) at 10uM” value was -55.8%. CCOC(=O)N1CCN(CC(=O)Nc2cc(C)nn2-c2nc3ccccc3s2)CC1 was tested, and the “hERG current change (%, negative = inhibition) at 10uM” value was -23.3%. For C=CCN1CCN(C(=O)c2cc3c(s2)CCCC3)CC1, the “hERG current change (%, negative = inhibition) at 10uM” value was -19.3%. With O=C(O)C(=O)O.c1cc2c(cc1OCCNC1CCCC1)CCC2 the “hERG current change (%, negative = inhibition) at 10uM” value was 0.00128%. For O=C(CN1CCN(Cc2ccccc2)CC1)c1c[nH]c2ccccc12, the “hERG current change (%, negative = inhibition) at 10uM” value was -56.5%. In the case of Cc1ccc2nc(Cl)c(CN(Cc3cccs3)C(=O)C3CC3)cc2c1, the “hERG current change (%, negative = inhibition) at 10uM” value is reported as 8.82%. Cc1ccc(C2CC(c3cccs3)=NN2C(=O)CSc2nc(=O)n3cc(C)ccc3n2)cc1 (centres unmarked) was tested, and the “hERG current change (%, negative = inhibition) at 10uM” value was -66.6%. In the case of Cc1ccc(OCC(=O)NCC(=O)Nc2ccc(F)c(F)c2F)c([N+](=O)[O-])n1, the “hERG current change (%, negative = inhibition) at 10uM” value is reported as -34.4%. In the case of CCCCOC(=O)C1=C(C)Nc2ncnn2C1c1ccc(OC)c(OC)c1OC (centres unmarked), the “hERG current change (%, negative = inhibition) at 10uM” value is reported as -18.3%. In the case of N#C/C(=C\c1c(N2CCCCC2)nc2ccccn2c1=O)S(=O)(=O)c1ccccc1, the “hERG current change (%, negative = inhibition) at 10uM” value is reported as -40.7%. Cc1coc2c(C)c3oc(=O)c(CCC(=O)N4C[C@H]5C[C@@H](C4)c4cccc(=O)n4C5)c(C)c3cc12 was tested, and the “hERG current change (%, negative = inhibition) at 10uM” value was -50.6%. COc1ccc(COC(=O)C2CCN(S(=O)(=O)c3ccc(Cl)cc3)CC2)cc1 was tested, and the “hERG current change (%, negative = inhibition) at 10uM” value was 30%. O=C(CN1CCN(C/C=C/c2ccccc2)CC1)NCc1ccccc1 was tested, and the “hERG current change (%, negative = inhibition) at 10uM” value was -73.3%. With COc1cc(NC(=O)c2cc3ccccc3cc2OC)ccc1NC(=O)c1cccs1 the “hERG current change (%, negative = inhibition) at 10uM” value was 9.15%. CCOC(=O)C1(C)/C(=N/Nc2cccc(Cl)c2)C(=O)C(=O)N1c1ccccc1 (centres unmarked) was tested, and the “hERG current change (%, negative = inhibition) at 10uM” value was 6.3%. CSc1nnc(NC(=O)CCc2ccccc2)s1 was tested, and the “hERG current change (%, negative = inhibition) at 10uM” value was -6.33%. For O=C(NCCc1ccccc1)c1ccc(CS(=O)Cc2cccc(Cl)c2)o1 (centres unmarked), the “hERG current change (%, negative = inhibition) at 10uM” value was -6.23%. For COc1cc(NC(=O)Cc2ccccc2)ccc1NC(=O)c1ccco1, the “hERG current change (%, negative = inhibition) at 10uM” value was 18.5%. With COc1cc(CN2CCN(c3ccccc3F)CC2)c([N+](=O)[O-])cc1OC the “hERG current change (%, negative = inhibition) at 10uM” value was -27.4%. For CCCn1c2ccc(C)cc2c2nnc(SCCN3CCOCC3)nc21, the “hERG current change (%, negative = inhibition) at 10uM” value was -32.5%. CCc1nnc(NC(=O)c2ccc(S(=O)(=O)N(CC)Cc3ccccc3)cc2)o1 was tested, and the “hERG current change (%, negative = inhibition) at 10uM” value was -12.9%. For NC(=O)c1cc(S(=O)(=O)N2CCCC2)ccc1OCCOc1ccccc1, the “hERG current change (%, negative = inhibition) at 10uM” value was 2.15%. With Cn1c(CCN2CCCCC2)nc2cc(NC(=O)Nc3ccccc3)ccc21 the “hERG current change (%, negative = inhibition) at 10uM” value was -28%. In the case of CN(Cc1ccccc1)S(=O)(=O)c1ccc(OCC(=O)N2CCC(C(N)=O)CC2)cc1, the “hERG current change (%, negative = inhibition) at 10uM” value is reported as -2.99%. In the case of Cc1cccc(-c2ccc(NC(=O)C3CCN(CC4CC4)CC3)cc2)c1, the “hERG current change (%, negative = inhibition) at 10uM” value is reported as -70.9%. For COc1ccc(CN2CCN(Cc3ccccc3OC)CC2)cc1.O=C(O)C(=O)O, the “hERG current change (%, negative = inhibition) at 10uM” value was 2.68%. CSc1nc(-c2ccccc2)nc(N2CCCC2)c1C(C)=O was tested, and the “hERG current change (%, negative = inhibition) at 10uM” value was -10.8%. CCNC(=S)N1CCN(c2ccc([N+](=O)[O-])cc2)CC1 was tested, and the “hERG current change (%, negative = inhibition) at 10uM” value was -64.5%. Cc1cccc(NC(=O)c2cc(-c3ccco3)nc3ccccc23)n1 was tested, and the “hERG current change (%, negative = inhibition) at 10uM” value was 4.05%. In the case of CCOC(=O)c1nn(-c2ccccc2)c(=O)c(C#N)c1C, the “hERG current change (%, negative = inhibition) at 10uM” value is reported as 13.5%. COc1ccc(C2(C(=O)Nc3ccc(C(=O)O)cc3)CCOCC2)cc1 was tested, and the “hERG current change (%, negative = inhibition) at 10uM” value was 9.95%. With Cc1noc(C)c1CSCC(=O)Nc1cc(C(F)(F)F)ccc1N1CCOCC1 the “hERG current change (%, negative = inhibition) at 10uM” value was -37.9%. In the case of Cc1ccc(NC(=O)C(=O)NCCN2CCN(S(C)(=O)=O)CC2)cc1C, the “hERG current change (%, negative = inhibition) at 10uM” value is reported as 0.0768%. With CC(=O)N/C(=C/c1ccc(OC(F)F)cc1)C(=O)O the “hERG current change (%, negative = inhibition) at 10uM” value was 3.4%. With Cn1c(=O)c2c(nc(Br)n2CC(=O)c2cccs2)n(C)c1=O the “hERG current change (%, negative = inhibition) at 10uM” value was -6.03%. With CCOc1ccc(-c2noc(-c3cccnc3)n2)cc1OCC the “hERG current change (%, negative = inhibition) at 10uM” value was 13.7%. O=C(C[n+]1cc(Br)cc2ccccc21)c1ccccc1.[Br-] was tested, and the “hERG current change (%, negative = inhibition) at 10uM” value was -21.7%. For COc1ccc(/C=C/C(=O)NCC(=O)N/N=C/c2cccs2)cc1, the “hERG current change (%, negative = inhibition) at 10uM” value was 0.0661%. In the case of CCOC(=O)c1c(NC(=O)COC(=O)CCOc2ccccc2C)sc(C(=O)NC)c1C, the “hERG current change (%, negative = inhibition) at 10uM” value is reported as 20.1%. CC(C)N(CC#CC(O)(c1ccccc1)c1ccccc1)CCO was tested, and the “hERG current change (%, negative = inhibition) at 10uM” value was -28.1%. For CC1(C)N([O-])C(c2cccs2)=C[N+]1=O, the “hERG current change (%, negative = inhibition) at 10uM” value was -7.12%. For CCN1C(=O)c2ccc(C(=O)O)cc2C1=O, the “hERG current change (%, negative = inhibition) at 10uM” value was 9.2%. For COc1ccc(C(CC(=O)O)N2Cc3ccccc3C2=O)cc1 (centres unmarked), the “hERG current change (%, negative = inhibition) at 10uM” value was 14.4%. In the case of CC(C)(C)c1cc(=O)[nH]c(SCc2ccccc2)n1, the “hERG current change (%, negative = inhibition) at 10uM” value is reported as 17.3%. In the case of Cc1c(O)ccc2c(CN3CCN(C/C=C/c4ccccc4)CC3)cc(=O)oc12, the “hERG current change (%, negative = inhibition) at 10uM” value is reported as -64.1%. In the case of CC1CN(C2CCN(S(=O)(=O)c3ccc4ccccc4c3)CC2)CC(C)O1 (centres unmarked), the “hERG current change (%, negative = inhibition) at 10uM” value is reported as -22.5%. CCN(CC)C(=O)C1CCCN(C(=O)CCn2nnnc2CN2CCOCC2)C1 (centres unmarked) was tested, and the “hERG current change (%, negative = inhibition) at 10uM” value was 17.7%. For Clc1ccc(-c2c[n+](Cc3ccc(Br)cc3)c3n2CCCCC3)cc1.[Br-], the “hERG current change (%, negative = inhibition) at 10uM” value was -66.4%. For Cc1ccc(C)c2c1cc(C)c1nnc(SCC(=O)Nc3nc4c(s3)CCCC4)n12, the “hERG current change (%, negative = inhibition) at 10uM” value was 1.01%. In the case of Cc1cc(C)n2c(Nc3ccc4c(c3)OCCO4)c(-c3ccccc3)nc2n1, the “hERG current change (%, negative = inhibition) at 10uM” value is reported as -16.7%. With CC1CCCN(CCC(=O)Nc2ccccc2)C1.Cl (centres unmarked) the “hERG current change (%, negative = inhibition) at 10uM” value was 12.2%. CC(C)CCN(C(=O)Nc1ccc(Cl)cc1)C1CCN(C(C)C)CC1 was tested, and the “hERG current change (%, negative = inhibition) at 10uM” value was -72.1%. With COc1cc(=O)n(C)c2ccccc12 the “hERG current change (%, negative = inhibition) at 10uM” value was -4.88%. With O=C(CN1CCN(C/C=C/c2ccccc2)CC1)Nc1ccccc1C(=O)NC1CC1 the “hERG current change (%, negative = inhibition) at 10uM” value was -80.5%.
